In the supplement of paper PMC7411640:
Counter-ions that a name gives are not always drawn.

System: MDA-MB-468
Experiment: phospho-S6 immunofluorescence (DAPI-normalised), per-plate z-score; higher = higher phospho-S6 signal (less pathway suppression)
Conditions: 24 h
Experimental: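 GPCR-targeted compound library (MedChemExpress HY-L006) tested on MDA-MB-468 PTEN-null TNBC cells in 384-well plates at 0.1, 1 or 10 uM, combined with vehicle, GDC0941 450 nM or lapatinib 1 uM, for 24 h. Phospho-S6 (S240/244) immunofluorescence normalised to DAPI and expressed as a per-plate z-score; values are the mean of biological triplicates.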

| SMILES | phospho-S6 immunofluorescence (z-score) (co-treatment: GDC0941 450 nM) | phospho-S6 immunofluorescence (z-score) (co-treatment: lapatinib 1 uM) | phospho-S6 immunofluorescence (z-score) (co-treatment: vehicle) |
| --- | --- | --- | --- |
| CCc1nn(CCCN2CCN(c3cccc(Cl)c3)CC2)c(=O)n1CCOc1ccccc1 [Nefazodone (hydrochloride)] (compound 10 µM) | -4.37 | -2.37 | -1.26 |
| O=C1CC2(CCCC2)CC(=O)N1CCCCN1CCN(c2ncccn2)CC1 [Buspirone (hydrochloride)] (compound 10 µM) | 0.3 | 0.17 | 0.69 |
| CCNC(=O)[C@@H]1CCCN1C(=O)[C@H](CCCNC(=N)N)NC(=O)[C@H](CC(C)C)NC(=O)[C@@H](CC(C)C)NC(=O)[C@H](Cc1ccc(O)cc1)NC(=O)[C@H](CO)NC(=O)[C@H](Cc1c[nH]c2ccccc12)NC(=O)[C@H](Cc1c[nH]cn1)NC(=O)[C@@H]1CCC(=O)N1 [Leuprolide (Acetate)] (compound 10 µM) | 0.41 | -0.17 | 0.11 |
| COC1CCC(C(=O)c2ccc3nc4c(cc3c2)CCCO4)CC1 (stereo not drawn) (compound 10 µM) | -0.83 | 0.85 | 0.02 |
| O=C(O[C@@H]1C[C@@H]2C[C@H]3C[C@H](C1)N2CC3=O)c1c[nH]c2ccccc12 [Dolasetron (Mesylate hydrate)] (compound 10 µM) | 0.52 | -0.24 | 0.62 |
| OCCOCCN1CCN(Cc2cccc(Oc3ccccc3)c2)CC1 (compound 10 µM) | -0.36 | 0.35 | -1.04 |
| COc1ccccc1N1CCN(CC(O)COc2cccc3ccccc23)CC1 (stereo not drawn) [Naftopidil] (compound 10 µM) | -0.13 | -0.63 | 0.64 |
| COc1ccc(CCN2CCN(CCCc3ccccc3)CC2)cc1OC [SA4503 (dihydrochloride)] (compound 10 µM) | 0.13 | -0.13 | -0.47 |
| C[N+]1(C)[C@@H]2C[C@@H](OC(=O)C(O)(c3cccs3)c3cccs3)C[C@H]1[C@@H]1O[C@@H]12 [Tiotropium (Bromide)] (compound 10 µM) | -0.58 | 0.42 | -0.69 |
| CN1[C@@H]2CC[C@H]1C[C@@H](OC(c1ccccc1)c1ccccc1)C2 [Benztropine (mesylate)] (compound 10 µM) | 1.67 | -1.69 | 0.29 |
| Cc1noc(-c2ccc(-c3ccc(CC(=O)O)cc3)cc2)c1NC(=O)O[C@H](C)c1ccccc1 [AM095 (free acid)] (compound 10 µM) | 1.08 | 0.37 | 0.82 |
| COC(=O)[C@H](c1ccccc1Cl)N1CCc2sccc2C1 [Clopidogrel (hydrogen sulfate)] (compound 10 µM) | 0.58 | -1.03 | -0.92 |
| Cc1cc2c(cc1Cl)N(C(=O)Nc1ccc(Oc3cccnc3C)nc1)CC2 (compound 10 µM) | -3.98 | -5.09 | -1.44 |
| CN(C)CC1CCOC1(c1ccccc1)c1ccccc1 (stereo not drawn) [AVex-73 hydrochloride] (compound 10 µM) | -0.82 | -1.17 | 0.2 |
| Cc1cc(NC(=O)Nc2ccc(N(C)C)cc2)c2cc(F)cc(F)c2n1 (compound 10 µM) | -2.07 | -0.1 | -2.06 |
| C#CCOc1ccc2c(c1)c(-c1ccc(C(C)C)cc1)nc(=O)n2C(C)C [Calcium-Sensing Receptor Antagonists I] (compound 10 µM) | -3.51 | -4.39 | -4.18 |
| OC(CCN1CCCCC1)(c1ccccc1)C1CCCCC1 (stereo not drawn) [Trihexyphenidyl (hydrochloride)] (compound 10 µM) | -0.3 | -0.52 | 0.56 |
| OCC1OC(n2cnc3c(NC4CCCCC4)ncnc32)C(O)C1O (stereo not drawn) [N6-Cyclohexyladenosine] (compound 10 µM) | -0.37 | 1.37 | 0.6 |
| C(=C\c1ccccc1)/CN1CCN(C(c2ccccc2)c2ccccc2)CC1 [Cinnarizine] (compound 10 µM) | 0.86 | 0.22 | 1.3 |
| COc1ccccc1Oc1c(NS(=O)(=O)c2ccc(C(C)(C)C)cc2)nc(-c2ncccn2)nc1OCCO [Bosentan] (compound 10 µM) | 0.53 | 0.78 | 1.05 |
| CN1CCCC(n2nc(Cc3ccc(Cl)cc3)c3ccccc3c2=O)CC1 (stereo not drawn) [Azelastine (hydrochloride)] (compound 10 µM) | 0.6 | -0.25 | 0.16 |
| COCCCN1CCC(NC(=O)c2cc(Cl)c(N)c3c2OCC3)CC1 [Prucalopride] (compound 10 µM) | 0.54 | 0 | 0.17 |
| CC(C)OC(=O)N1CCC(Oc2ncnc3c2cnn3-c2ccc(S(C)(=O)=O)cc2F)CC1 (compound 10 µM) | -0.32 | -0.15 | -0.38 |
| Cn1cc(C(=O)[C@@H]2CCc3[nH]cnc3C2)c2ccccc21 [Ramosetron (Hydrochloride)] (compound 10 µM) | -1.27 | 0 | -0.92 |
| CC1(C)O[C@@H]2C[C@H]3[C@@H]4C[C@H](F)C5=CC(=O)C=C[C@]5(C)[C@@]4(F)[C@@H](O)C[C@]3(C)[C@]2(C(=O)CO)O1 [Fluocinolone (Acetonide)] (compound 10 µM) | -0.92 | 0.83 | -0.53 |
| COc1ccc(/C=C/C(=O)Nc2ccccc2C(=O)O)cc1OC [Tranilast] (compound 10 µM) | 1.77 | -0.19 | 0.33 |

| SMILES | phospho-S6 immunofluorescence (z-score) (co-treatment: GDC0941 450 nM) | phospho-S6 immunofluorescence (z-score) (co-treatment: lapatinib 1 uM) | phospho-S6 immunofluorescence (z-score) (co-treatment: vehicle) |
| --- | --- | --- | --- |
| CCc1ccc(OCc2ccccc2C(=O)Nc2ccc3nc(C)cc(N)c3c2)cc1 (compound 10 µM) | -5.98 | -12 | -10.4 |
| Cc1ccccc1C(=O)Nc1ccc(C(=O)N2CCCC(N(C)C)c3ccccc32)cc1 (stereo not drawn) [Mozavaptan] (compound 10 µM) | -0.25 | -0.18 | -0.16 |
| CCCCC[C@H](O)/C=C/[C@H]1[C@H](O)CC(=O)[C@@H]1C/C=C\CCCC(=O)O [Prostaglandin E2] (compound 10 µM) | -0.11 | 1.46 | -0.52 |
| CCCCCCOc1nsnc1C1=CCCN(C)C1 [Xanomeline (oxalate)] (compound 10 µM) | -0.72 | -0.5 | 1.16 |
| CNc1nc(NCc2ccc(NS(C)(=O)=O)cc2Cl)cc(-c2ccccn2)n1 (compound 10 µM) | -3.45 | -5.07 | -4.83 |
| O=C(NC(Cc1cc(=O)[nH]c2ccccc12)C(=O)O)c1ccc(Cl)cc1 (stereo not drawn) [Rebamipide] (compound 10 µM) | 0.69 | 1.1 | 0.16 |
| CC(C)(C)NCC(O)c1cc(O)cc(O)c1 (stereo not drawn) [Terbutaline (sulfate)] (compound 10 µM) | 0.52 | 1.51 | 1.44 |
| C[C@@](N)(C(=O)O)c1ccc(C(=O)O)cc1 (compound 10 µM) | 0.93 | 1 | 0.17 |
| CC(=O)OCC(=O)NCCCOc1cccc(CN2CCCCC2)c1 [Roxatidine (Acetate Hydrochloride)] (compound 10 µM) | 0.24 | 0.32 | 0.91 |
| CNC(=C[N+](=O)[O-])NCCSCc1csc(CN(C)C)n1 [Nizatidine] (compound 10 µM) | -1.38 | 0.52 | 1.38 |
| CC(NCCc1ccc(O)cc1)C(O)c1ccc(O)cc1 (stereo not drawn) [Ritodrine (hydrochloride)] (compound 10 µM) | -0.01 | 1.26 | 0.06 |
| C[C@]12CCC(=O)C=C1CC[C@@H]1[C@@H]2C(=O)C[C@@]2(C)[C@H]1CC[C@]2(O)C(=O)CO [Cortisone] (compound 10 µM) | 0.47 | 0.58 | 1.14 |
| COc1cc(N)c(Cl)cc1C(=O)NC1CCN(CCCOc2ccc(F)cc2)CC1OC (stereo not drawn) [Cisapride] (compound 10 µM) | -1.02 | -1.88 | -0.58 |
| COc1cc(C(=O)NS(=O)(=O)c2ccccc2C)ccc1Cc1cn(C)c2ccc(NC(=O)OC3CCCC3)cc12 [Zafirlukast] (compound 10 µM) | -2.01 | -0.41 | 0.19 |
| CCCCOc1ccc(C(=O)Nc2ccc(F)cc2F)cc1 (compound 10 µM) | -0.51 | -1.06 | 0.89 |
| COc1ccccc1OCCNCC(O)COc1cccc2[nH]c3ccccc3c12 (stereo not drawn) [Carvedilol] (compound 10 µM) | -4.07 | -4.63 | -3.59 |
| CCN(CC)CCNC(=O)c1cc(Cl)c(N)cc1OC [Metoclopramide] (compound 10 µM) | -0.3 | 0.63 | -0.11 |
| CC(C)(C(=O)O)c1ccc(C(O)CCCN2CCC(C(O)(c3ccccc3)c3ccccc3)CC2)cc1 (stereo not drawn) [Fexofenadine (hydrochloride)] (compound 10 µM) | -0.31 | -0.84 | -0.42 |
| CC(C)NC[C@H](O)COc1ccc(CCOCC2CC2)cc1 [Levobetaxolol (hydrochloride)] (compound 10 µM) | -0.39 | -0.2 | -0.19 |
| CCCCc1ccc(NS(=O)(=O)c2ccc(F)cc2)cc1 (compound 10 µM) | -3.59 | -8.48 | -10.2 |
| CN1CCN2c3ccccc3Cc3ccccc3C2C1 (stereo not drawn) [Mianserin (hydrochloride)] (compound 10 µM) | 1 | -0.76 | 1.67 |
| CC(C)C(=O)OCC(=O)[C@@]12O[C@H](C3CCCCC3)O[C@@H]1C[C@H]1[C@@H]3CCC4=CC(=O)C=C[C@]4(C)[C@H]3[C@@H](O)C[C@@]12C [Ciclesonide] (compound 10 µM) | -3.85 | 0 | -1.25 |
| COc1cc(NC(=O)c2ccccn2)ccc1Cl (compound 10 µM) | -0.65 | -0.21 | 0.28 |
| CC(=O)[C@H]1CC[C@H]2[C@@H]3CC=C4C[C@@H](O)CC[C@]4(C)[C@H]3CC[C@]12C [Pregnenolone] (compound 10 µM) | 1.58 | 1.58 | 0.85 |
| O=C(Nc1cc(Cl)cc(Cl)c1)[C@H]1CCCC[C@H]1C(=O)O (compound 10 µM) | 0.83 | 0.12 | 0.42 |
